Bioassay records from PubChem.
EZH2 inh = blocks human EZH2/PRC2 H3K27 methylation | DELFIA TRF, 1 h | AID 651548 | 0.35% of 57,000 active | inhibition, % at 12.5 µM;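 active = mean inhibition of replicates at least 50% and every single replicate also reaching 50%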;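 note: dimethyl H3K27 on biotinylated H3 21-44 peptide detected by antibody; plate controls were median neutral control wells for no effect and median positive control wells for full effect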
Target sequence (Q15910 whole entry, looked up): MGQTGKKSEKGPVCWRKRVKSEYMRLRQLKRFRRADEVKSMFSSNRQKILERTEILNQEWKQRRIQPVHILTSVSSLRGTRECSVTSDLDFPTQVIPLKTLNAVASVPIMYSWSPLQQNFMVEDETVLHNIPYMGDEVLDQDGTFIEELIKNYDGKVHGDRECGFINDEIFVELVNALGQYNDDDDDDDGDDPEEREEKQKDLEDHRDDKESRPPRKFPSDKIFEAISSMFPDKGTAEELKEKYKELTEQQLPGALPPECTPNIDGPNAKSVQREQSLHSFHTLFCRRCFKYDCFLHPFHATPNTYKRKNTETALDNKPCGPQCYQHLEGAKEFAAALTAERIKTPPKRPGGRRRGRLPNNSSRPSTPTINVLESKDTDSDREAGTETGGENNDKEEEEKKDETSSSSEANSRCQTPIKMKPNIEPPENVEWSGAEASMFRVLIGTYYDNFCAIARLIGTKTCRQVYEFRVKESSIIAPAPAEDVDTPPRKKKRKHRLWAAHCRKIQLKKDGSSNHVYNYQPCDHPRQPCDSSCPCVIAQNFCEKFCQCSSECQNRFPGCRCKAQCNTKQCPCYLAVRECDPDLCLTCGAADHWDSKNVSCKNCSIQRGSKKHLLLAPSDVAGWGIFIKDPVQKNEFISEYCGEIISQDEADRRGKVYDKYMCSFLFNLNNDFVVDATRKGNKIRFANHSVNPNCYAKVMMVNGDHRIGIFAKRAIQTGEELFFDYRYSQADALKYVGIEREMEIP
Numbers without * were called inactive. The entries come from a sample that favours hits as a whole.

For Cc1cc(N)n(-c2ccc(Oc3ccccc3)cc2S(=O)(=O)O)n1 the results were EZH2 inh 10.
`CO[C@@H]1CN(C)C(=O)c2cc(NS(=O)(=O)c3ccccc3)ccc2OC[C@@H](C)N(Cc2ccccn2)C[C@@H]1C` gave EZH2 inh -10.
For C[C@@H]1CN([C@@H](C)CO)C(=O)c2cc(C#CC3CC3)cnc2O[C@H]1CN(C)C(=O)c1ccccc1 the results were EZH2 inh -8.
Cc1cc(Oc2ccccc2)nc(SCC(=O)Nc2ccc(Cl)cc2Cl)n1 was read as EZH2 inh 19.
For C[C@@H]1CC[C@]2(C(=O)O)CC[C@]3(C)C(=CCC4[C@@]5(C)CC[C@@H](O)[C@](C)(C(=O)O)C5CC[C@]43C)C2[C@H]1C (stereo not given in full) the results were EZH2 inh -13.
For COC(=O)[C@H](Cc1ccccc1)N1C(=O)O[C@H](Cc2ccccc2)[C@@H]1/C=C/C1CC1 the results were EZH2 inh 56*.
`O=C(C[C@H]1C=C[C@@H](NC(=O)C2CCC2)[C@H](CO)O1)NCCCN1CCOCC1` gave EZH2 inh 3.
For CCOc1ccccc1-c1nc(SCC(=O)Nc2sc3c(c2C#N)CCCC3)n[nH]1 the results were EZH2 inh -27.
`C[C@@H]1O[C@@H](O[C@H]2[C@H](O[C@H]3CC[C@@]4(C)C(CC[C@]5(C)C4CC=C4C6CC(C)(C)CC[C@]6(C(=O)O[C@@H]6O[C@H](CO[C@@H]7O[C@H](CO)[C@@H](O[C@@H]8O[C@@H](C)[C@H](O)[C@@H](O)[C@H]8O)[C@H](O)[C@H]7O)[C@@H](O)[C@H](O)[C@H]6O)CC[C@]45C)[C@]3(C)CO)OC[C@H](O)[C@@H]2O)[C@H](O)[C@H](O)[C@H]1O` (stereo not given in full) gave EZH2 inh 20.
`COc1ccc(OCC(=O)Nc2ccccc2C(=O)Nc2ccccc2)cc1` gave EZH2 inh -6.
N#C/C(=C\c1ccc(O)c(O)c1)C(=O)c1ccc(O)c(O)c1 was read as EZH2 inh 94*.
`COc1ccc(C#Cc2ccc3c(c2)O[C@@H](CN(C)C(=O)CN2CCOCC2)[C@H](C)CN([C@H](C)CO)S3(=O)=O)cc1` gave EZH2 inh -27.
CCOc1cc(/C=C2\SC(=S)NC2=O)cc(Cl)c1OC(=O)c1ccc(OC)cc1 was read as EZH2 inh 67*.
Screening CCc1cccc2c(C#N)cn(CC(=O)NCC3CCCO3)c12 (stereo not given) returned EZH2 inh 1.
C[C@H](CO)N1C[C@H](C)[C@H](CN(C)Cc2ccc(C(=O)O)cc2)Oc2cc(/C=C/c3ccccc3)ccc2S1(=O)=O was read as EZH2 inh 52*.
CS(=O)(=O)N(CC(=O)Nc1ccc(Cl)c(C(F)(F)F)c1)c1cccc(C(F)(F)F)c1 was read as EZH2 inh 22.
`O=C(Nc1ccc(OCc2nc3ccccc3s2)cc1)c1cccc(I)c1` gave EZH2 inh 20.
Screening CC(C)NC(=O)N(C)C[C@H]1Oc2c(NS(=O)(=O)c3ccc(Cl)cc3)cccc2C(=O)N([C@H](C)CO)C[C@H]1C returned EZH2 inh -6.
For O=C(Nc1ccc(S(=O)(=O)Nc2ccccn2)cc1)c1cc2ccccc2oc1=O the results were EZH2 inh -1.
Screening CC(=O)N(Cc1ccc(C(C)C)cc1)c1ccc2oc(-c3ccccc3)nc2c1 returned EZH2 inh 58*.
For C=C1C(O)CC2C(C(=O)OC)=CO[C@@H](O[C@@H]3O[C@H](CO)[C@@H](O)[C@H](O)[C@H]3O)C12 (stereo not given in full) the results were EZH2 inh 25.
Cn1c(=O)nc2n(-c3ccc(Cl)c(Cl)c3)c3ccccc3cc-2c1=O was read as EZH2 inh 0.
`C[C@@H]1CN([C@@H](C)CO)C(=O)c2cccc(NC(=O)C3CCCCC3)c2O[C@@H]1CN(C)C(=O)Nc1ccc2c(c1)OCO2` gave EZH2 inh -3.
CO[C@H]1CN(C)C(=O)c2cc(NC(=O)C3CC3)ccc2OC[C@H](C)N(CCC(F)(F)F)C[C@H]1C was read as EZH2 inh 5.
Screening O=C(OC1C(c2c(O)cc(O)c(C(=O)c3ccc(O)cc3)c2O)OC(CO)C(O)C1O)c1cc(O)c(O)c(O)c1 (stereo not given) returned EZH2 inh 56*.
`COc1ccc([Si](C)(C)[C@@H]2[C@@H](CC(=O)N3Cc4ccccc4C[C@H]3CO)O[C@]3(C(=O)N(C)c4c(Br)cc(C)cc43)[C@H]2C)cc1` gave EZH2 inh 18.
`COc1ccc(S(=O)(=O)N(C)C[C@H]2OCCCC[C@H](C)Oc3ccc(N(C)C)cc3C(=O)N([C@@H](C)CO)C[C@@H]2C)cc1` gave EZH2 inh 2.
